Compounds with a hit are over-represented: about 0.98% of the library has one in this group of screens.
sdo1 growth = sdo1-depleted yeast growth rescue | S. cerevisiae sdo1-depleted JHY4D growth rescue, OD600 30 h; stronger effect = higher value; pdr5 snq2 efflux-pump mutant strain | z-score at 10 µM | 140,000 compounds, 0.21% hits;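 active = z-score above 3 at both the 24 hr and the 30 hr optical density reads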
Candida biofilm = kills Candida albicans biofilms; C. albicans biofilm + clotrimazole, Alamar Blue; inhibition, % at 6 µM; 85,000 compounds, 0.14% hits; AID 834;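 active = inhibition above 20%; inactive = inhibition below 20%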;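 note: preformed 24 hr biofilms exposed to compound for 48 hr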
MRP reversal = reverses drug resistance mediated by MRP. H69AR cells + 2 uM doxorubicin, CellTiter-Glo, 72 h. differential viability (reversal), % at 10 µM. 85,000 compounds, 0.04% hits. AID 602;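 active = viability drop by adding the cancer drug above about 55%, with treated viability meeting a 40% cutoff, limit read from the data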;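 note: larger differential means the compound sensitizes cells more to doxorubicin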
MRP1 act = MRP-1 activation. H69AR cells + doxorubicin, viability rescue, CellTiter-Glo. viability increase, % at 10 µM. 140,000 compounds, 0.61% hits;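 active = viability gain under doxorubicin at or above a set limit, the compound median plus 3 SD, cut at about 4.7% in these data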;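 note: MRP-1 overexpressing cells given doxorubicin 25 µM after compound pretreatment; 18-22 h compound pretreatment then 72 h with doxorubicin before readout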
Large screens that a line does not name were inactive.

O=C(/C=C/c1cccc([N+](=O)[O-])c1)NCCSCc1cccc(Cl)c1	none (no result: Candida biofilm, MRP reversal)
CCOC(=O)c1cc(NC(=O)Nc2ccccc2OC)c(C)nc1C	none
Cc1cc(C(c2ccc(C)o2)c2ccc(C)o2)c(O)c([N+](=O)[O-])c1	Candida biofilm 78
Cc1cccc(-n2c(CCn3nc(C)c([N+](=O)[O-])c3C)n[nH]c2=S)c1	none (no result: Candida biofilm, MRP reversal)
CCO/N=C(\C)c1c(O)c(CC)c(-c2ccccc2)n(-c2ccccc2)c1=O	none
Cc1ccccc1NC(=O)CC1SC(=O)N(c2ccccc2)C1=O (centres undefined)	MRP1 act 5.4
O=C(COC(=O)CCCOc1ccc(Cl)cc1Cl)Nc1cccc(Cl)c1	none (no result: Candida biofilm, MRP reversal)
CCCNC(=O)c1oc2ccc3c(c2c1C)C(=O)CC(C)(C)O3	MRP1 act 7.1
O=C(OC(c1ccccc1)c1nccc2ccccc12)c1cc([N+](=O)[O-])cc([N+](=O)[O-])c1 (centres undefined)	none (no result: Candida biofilm, MRP reversal)
Clc1ccc(CSc2ncn[nH]2)cc1	MRP1 act 5.9 (no result: Candida biofilm)
CC(CCc1ccccc1)NC(=O)c1nnc(Cc2ccc(Cl)cc2)o1 (centres undefined)	MRP1 act 9.9
Cn1c(=O)c(NCCc2ccccc2)c2c3c(cccc31)C(=O)c1ccccc1-2	MRP reversal 64
CCCCCN(C(=O)COC(=O)c1ccc(Br)o1)c1c(N)n(CCCC)c(=O)[nH]c1=O	none (no result: Candida biofilm, MRP reversal)
CCOC(=O)c1sc(-c2ccccc2)cc1NC(=O)Nc1ccccc1	MRP1 act 6.0 (no result: Candida biofilm, MRP reversal)
Cc1ccc(-c2nc3sc4c(c3c(=O)n2N)CC(C)(C)OC4)cc1	none
CCNC(=S)N/N=C/c1sc(N2CCCCC2)nc1-c1cccs1	none (no result: Candida biofilm, MRP reversal)
NC1=NC(=O)/C(=C/c2cn(CCC(=O)O)nc2-c2ccc(Cl)cc2)S1	MRP1 act 5.5 (no result: Candida biofilm, MRP reversal)
C=CCn1c(SCN2C(=O)c3ccccc3C2=O)nc2ccc(Cl)cc2c1=O	none (no result: Candida biofilm, MRP reversal)
Cc1ccc(C)c(Oc2coc3cc(OCC(=O)Nc4ccccc4C(C)C)ccc3c2=O)c1	none (no result: Candida biofilm, MRP reversal)
COc1ccc(CNC(=O)COC(=O)CCCOc2ccc(Cl)cc2Cl)cc1	MRP1 act 4.9 (no result: Candida biofilm, MRP reversal)
CCOC(=O)C1=C(O)/C(=C\c2ccc(CNC(=O)C(=O)Nc3ccc(C)c(C)c3)o2)N=C1C	Candida biofilm 69
CCN(CC)S(=O)(=O)c1cccc(C(=O)N[C@H](C(=O)OCC(N)=O)C(C)C)c1	none
O=C(Nc1ccc2cn[nH]c2c1)c1ccc(Cl)c(S(=O)(=O)N2CCOCC2)c1	none (no result: Candida biofilm, MRP reversal)
COc1ccc(OC)c(-c2csc(NC(=O)CSc3ccc([N+](=O)[O-])cc3)n2)c1	none (no result: Candida biofilm, MRP reversal)
COC(=O)c1ccc(Cl)cc1NC(=O)/C=C/c1ccc(C)o1	none (no result: Candida biofilm, MRP reversal)
COc1cccc(CN(CC2CCCO2)S(=O)(=O)c2ccc(S(=O)(=O)N(C)C)cc2)c1 (centres undefined)	none
CC(O)(CS(=O)(=O)Cc1ccccc1)C(=O)Nc1ccc(C(F)(F)F)cc1 (centres undefined)	MRP1 act 7.9 (no result: Candida biofilm, MRP reversal)
Cc1cc(NC(c2cccnc2)c2c(C)[nH]c3ccccc23)no1 (centres undefined)	Candida biofilm 27
CN(C)c1ccc(NC(=O)CN2CCC(N3CCCCC3)CC2)cc1	none (no result: Candida biofilm, MRP reversal)
NC1=NC(=O)/C(=C/c2cn(CCC(=O)O)nc2-c2ccc(F)cc2)S1	none (no result: Candida biofilm, MRP reversal)
CC1CC(C)CN(C2CCN(Cc3cccnc3)CC2)C1 (centres undefined)	none
Cn1c2c(c(O)c(-c3ccccc3)c1=O)C(=O)CC(C)(C)C2	none (no result: Candida biofilm, MRP reversal)
O=C(Cc1ccccc1)Nc1ccccc1Oc1ccccc1	MRP1 act 8.1 (no result: Candida biofilm, MRP reversal)
C/C(=N/NC(=O)CN1CCN(S(=O)(=O)c2ccc(Br)cc2)CC1)c1cccnc1	none (no result: Candida biofilm, MRP reversal)
Cc1nc(N2CCN(Cc3ccccc3)CC2)nc2c1C(=O)CC(c1ccco1)C2 (centres undefined)	MRP1 act 5.6
Cc1ccc(S(=O)(=O)N2CCN(c3nc(C)c4c(c3C#N)CC(C)(C)OC4)CC2)cc1	MRP1 act 6.1 (no result: Candida biofilm, MRP reversal)
O=C(NCCO)C(F)(F)C(F)(F)C(F)(F)OC(F)(C(=O)NCCO)C(F)(F)F (centres undefined)	none
O=C(CSc1nc2c(c(=O)[nH]1)CCC2)Nc1cccc(Cl)c1	none
Cc1ccc(/C=C2\SC(=S)N(CCCC(=O)Nc3ccccn3)C2=O)cc1	MRP1 act 6.8 (no result: Candida biofilm, MRP reversal)
CCOC(=O)c1sc(-c2ccc(F)cc2)cc1NC(=O)Nc1ccccc1OC	MRP1 act 9.0 (no result: Candida biofilm, MRP reversal)
CC(SC1=NCCS1)C(=O)Nc1nnc(-c2ccc(Br)cc2)s1 (centres undefined)	MRP1 act 5.8
O=C(/C=C/c1ccccc1Cl)Nn1cnc2ccccc2c1=O	none (no result: Candida biofilm, MRP reversal)
COc1ccc(Cc2nnc(NC(=O)c3c(-c4ccccc4)noc3C)s2)cc1OC	MRP1 act 9.5
COc1ccccc1C(=O)Nc1ccc2c(c1)OCO2	none
O=C(CCNC(=O)Cn1ccc2ccccc2c1=O)NCCc1ccccc1Cl	MRP1 act 5.1 (no result: Candida biofilm, MRP reversal)
O=C(N/N=C/c1cccc(Oc2ccccc2)c1)c1ccccc1Br	none (no result: Candida biofilm, MRP reversal)
O=C(CCSCCC(=O)NCCN1CCOCC1)NCCN1CCOCC1	none
O=C1CC(N2CCC(c3nc4ccccc4o3)CC2)C(=O)N1c1cc(Cl)cc(Cl)c1 (centres undefined)	MRP1 act 8.2
CN1CCN(C(=S)Nc2cc([N+](=O)[O-])ccc2Cl)CC1	none (no result: Candida biofilm, MRP reversal)
Cn1cc(S(=O)(=O)N2CCN(C(=O)c3ccco3)CC2)c(=O)n(C)c1=O	Candida biofilm 20
COc1ccc2cc(-c3cc(C(=O)O)c4ccccc4n3)ccc2c1	MRP1 act 6.5 (no result: Candida biofilm, MRP reversal)
CCOC(=O)c1c(C)nc2sc3c(c2c1-c1ccc(OC)cc1)NC(c1ccc(OC)cc1)NC3=O (centres undefined)	none (no result: Candida biofilm, MRP reversal)
Cc1ccc(C(=O)CC(=O)c2cc(Cl)ccc2O)cc1	none
Cc1ccc(N2C(=O)c3ccccc3C2=O)cc1C	none
CC(C)N(N=Nc1ccc([N+](=O)[O-])cc1)C(C)C	MRP1 act 4.7 (no result: Candida biofilm, MRP reversal)
CCCN1C(=O)/C(=N\OCC(=O)Nc2ccc(C(C)C)cc2)c2ccccc21	MRP1 act 6.5 (no result: Candida biofilm, MRP reversal)
CCCOC(=O)c1ccc(NC(=O)C(CC)CC)cc1	none (no result: Candida biofilm, MRP reversal)
Nc1ccc(C(=O)OCc2nc3c(ccc4ccccc43)[nH]2)cc1	none
COc1ccc(CCCC(=O)N/N=C/c2cccc(OC)c2O)cc1C	none (no result: Candida biofilm, MRP reversal)
N=C(N)SCc1ccccn1	MRP1 act 6.3 (no result: Candida biofilm, MRP reversal)
CC1(C)O[C@@H]2C[C@H]3[C@@H]4C[C@H](F)C5=CC(=O)CC[C@]5(C)[C@H]4[C@@H](O)C[C@]3(C)[C@]2(C(=O)CO)O1	MRP1 act 5.2
c1ccc2sc(SN3CCOCC3)nc2c1	none
CCCCOc1ccc(C(=O)Oc2ccc(C)nc2)cc1	MRP1 act 5.5
CC(CCc1ccccc1)NC(=O)C(Cc1ccccc1)NS(=O)(=O)c1cccs1 (centres undefined)	Candida biofilm 33
CCCN1C(=O)SC(CC(=O)Nc2ccccc2C)C1=O (centres undefined)	none
O=C(/C=C/c1cccs1)N1CCN(c2ccccc2F)CC1	none (no result: Candida biofilm, MRP reversal)
CCOC(=O)N1CCN(C(=O)CSc2nnc(COc3ccc(Cl)cc3)o2)CC1	MRP1 act 5.8
Cc1ccc(NC2=CC(=O)CC(c3ccc(Cl)cc3)C2)cc1 (centres undefined)	MRP1 act 4.7 (no result: Candida biofilm, MRP reversal)
O=C(CSc1nc2ccccc2c(=O)n1CCCN1CCOCC1)Nc1cccc(S(=O)(=O)N2CCCCCC2)c1	none (no result: Candida biofilm, MRP reversal)

Screens: PubChem BioAssay, several laboratories
